In PubChem BioAssay AID1159580 (chemical genetic matrix, 2015):
“And” between values parts separate entries of the source, which are not always exact repeats. Equal values may be shown once. About 2,000 (36%) of roughly 5,500 compounds were called active. Roughly 18% stayed inconclusive and do not appear here. Cut-off read from the data, not from the text of the source: active = normalized growth mostly below about 0.91 (no sharp cut-off); inconclusive = no clear call, values can overlap the other calls; inactive = mostly above about 0.92. Some of the results follow.

Experiment: chemical genetic growth profiling, strain panel (AID 1159580);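 note: tested at 20 µM; growth read once vehicle control cultures reached saturation at 30 °C; 1 = growth at the plate median or of vehicle wells; lower values mean less growth of the strain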
Settings: S. cerevisiae deletion strains, growth OD

Measured: normalized growth

Cc1ccc(-c2cc(C(F)(F)F)nn2-c2ccc(S(N)(=O)=O)cc2)cc1
inactive: locus YAL013W, strain DEP1, hits give low values 1 | locus YAL021C, strain ccr4, hits give low values 1 | locus YAL026C, strain drs2, hits give low values 1.03 | locus YAL030W, strain snc1, hits give low values 1.03 | locus YBL061C, strain skt5, hits give low values 1.02 | locus YBR009C, strain hhf1, hits give low values 1.03 | locus YBR021W, strain FUR4, hits give low values 1 | locus YBR023C, strain chs3, hits give low values 1.02 | locus YBR171W, strain sec66, hits give low values 1.05 | locus YBR229C, strain ROT2, hits give low values 0.992 | locus YBR231C, strain swc5, hits give low values 1.05 | locus YBR279W, strain paf1, hits give low values 1.02 | locus YCL011C, strain gbp2, hits give low values 1.03 | locus YCL016C, strain dcc1, hits give low values 1.03 | locus YCL029C, strain bik1, hits give low values 1.04 | locus YCL061C, strain MRC1, hits give low values 1.02 | locus YCL069W, strain vba3, hits give low values 1.03 | locus YCR088W, strain abp1, hits give low values 1.02 | locus YDL005C, strain med2, hits give low values 1.03 | locus YDL035C, strain GPR1, hits give low values 0.979 | locus YDL040C, strain nat1, hits give low values 1.03 | locus YDL074C, strain BRE1, hits give low values 0.975 | locus YDL101C, strain DUN1, hits give low values 1.02 | locus YDL134C, strain PPH21, hits give low values 0.999 | locus YDL185W, strain tfp1, hits give low values 1.02 | locus YDL192W, strain arf1, hits give low values 0.998 | locus YDR001C, strain nth1, hits give low values 1.02 | locus YDR069C, strain doa4, hits give low values 1.02 | locus YDR101C, strain arx1, hits give low values 1.01 | locus YDR137W, strain rgp1, hits give low values 1.02 | locus YDR150W, strain NUM1, hits give low values 1 | locus YDR159W, strain sac3, hits give low values 1.02 | locus YDR162C, strain NBP2, hits give low values 0.988 | locus YDR195W, strain ref2 1.05 | locus YDR297W, strain sur2, hits give low values 1.02 | locus YDR318W, strain mcm21, hits give low values 1.02 | locus YDR334W, strain swr1, hits give low values 1.04 | locus YDR335W, strain msn5, hits give low values 1.03 | locus YDR388W, hits give low values 1.01 | locus YDR392W, strain spt3, hits give low values 1.03 | locus YDR502C, strain sam2, hits give low values 1 | locus YEL003W, strain gim4, hits give low values 1.03 | locus YEL037C, strain rad23, hits give low values 1.03 | locus YEL061C, strain CIN8 (second series), hits give low values 1.04 | locus YEL061C, strain CIN8, hits give low values 0.994 | locus YER015W, strain faa2, hits give low values 1.03 | locus YER016W, strain bim1, hits give low values 1.03 | locus YER110C, hits give low values 1.02 | locus YER111C, strain swi4, hits give low values 1.05 | locus YER155C, strain BEM2 (second series), hits give low values 1.04 | locus YER155C, strain BEM2, hits give low values 1.01 | locus YER167W, strain BCK2, hits give low values 0.998 | locus YFR010W, strain ubp6, hits give low values 1.04 | locus YGL078C, strain dbp3, hits give low values 0.996 | locus YGL086W, strain mad1, hits give low values 0.991 | locus YGL167C, strain pmr1, hits give low values 1.04 | locus YGL173C, strain kem1, hits give low values 1.01 | locus YGL227W, strain vid30, hits give low values 1.04 | locus YGL240W, strain doc1, hits give low values 1.04 | locus YGL248W, strain PDE1, hits give low values 0.996 | locus YGL253W, strain hxk2, hits give low values 1.02 | locus YGR078C, strain PAC10, hits give low values 1.01 | locus YGR135W, strain pre9, hits give low values 1.02 | locus YGR229C, strain SMI1, hits give low values 0.998 | locus YGR252W, strain gcn5, hits give low values 0.962 | locus YHR013C, strain ard1, hits give low values 1.06 | locus YHR027C, strain rpn1, hits give low values 1.03 | locus YHR030C, strain SLT2, hits give low values 1.01 and 0.968 | locus YHR079C, strain IRE1 (second series), hits give low values 1.02 | locus YHR079C, strain IRE1, hits give low values 0.963 | locus YHR094C, strain hxt1, hits give low values 1.01 | locus YHR129C, strain ARP1, hits give low values 1 | locus YHR142W, strain chs7, hits give low values 1.03 | locus YHR200W, strain rpn10, hits give low values 1.01 | locus YIL066C, strain RNR3, hits give low values 0.994 | locus YIL073C, strain SPO22, hits give low values 0.994 | locus YIL125W, strain kgd1, hits give low values 1.01 | locus YIR030C, strain dcg1, hits give low values 1.01 | locus YJL092W, strain hpr5, hits give low values 1.02 | locus YJL095W, strain BCK1 (second series), hits give low values 1.02 | locus YJL095W, strain BCK1, hits give low values 1.04 and 0.974 | locus YJL115W, strain asf1, hits give low values 1.03 | locus YJL129C, strain trk1, hits give low values 1.06 | locus YJL134W, strain LCB3, hits give low values 1 | locus YJL154C, strain vps35, hits give low values 1.02 | locus YJL164C, strain tpk1, hits give low values 1.03 | locus YJL166W, strain qcr8, hits give low values 1.01 | locus YJL168C, strain set2, hits give low values 1.02 | locus YJL187C, strain SWE1 (second series), hits give low values 1.03 | locus YJL187C, strain SWE1, hits give low values 1.02 | locus YJR043C, strain POL32, hits give low values 1.01 | locus YJR066W, strain TOR1, hits give low values 0.974
